# A number with no mark means an inactive call. Active and inactive are the calls of the source. No stated cut-off is given here; in the data, active means remaining activity below about 50%; inactive means the rest.
# Biological target: Phospholipase D2 (Homo sapiens) (UniProt O14939)
# Experiment: cellular phospholipase D2 activity inhibition – cell-based, HEK293, single concentration (AID 602143);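 further: tested at 200 nM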
# Conditions: HEK293 cellular PLD2 activity, percent of control; hits give low values
# Sequence of Phospholipase D2 (Homo sapiens) (O14939 whole entry, looked up): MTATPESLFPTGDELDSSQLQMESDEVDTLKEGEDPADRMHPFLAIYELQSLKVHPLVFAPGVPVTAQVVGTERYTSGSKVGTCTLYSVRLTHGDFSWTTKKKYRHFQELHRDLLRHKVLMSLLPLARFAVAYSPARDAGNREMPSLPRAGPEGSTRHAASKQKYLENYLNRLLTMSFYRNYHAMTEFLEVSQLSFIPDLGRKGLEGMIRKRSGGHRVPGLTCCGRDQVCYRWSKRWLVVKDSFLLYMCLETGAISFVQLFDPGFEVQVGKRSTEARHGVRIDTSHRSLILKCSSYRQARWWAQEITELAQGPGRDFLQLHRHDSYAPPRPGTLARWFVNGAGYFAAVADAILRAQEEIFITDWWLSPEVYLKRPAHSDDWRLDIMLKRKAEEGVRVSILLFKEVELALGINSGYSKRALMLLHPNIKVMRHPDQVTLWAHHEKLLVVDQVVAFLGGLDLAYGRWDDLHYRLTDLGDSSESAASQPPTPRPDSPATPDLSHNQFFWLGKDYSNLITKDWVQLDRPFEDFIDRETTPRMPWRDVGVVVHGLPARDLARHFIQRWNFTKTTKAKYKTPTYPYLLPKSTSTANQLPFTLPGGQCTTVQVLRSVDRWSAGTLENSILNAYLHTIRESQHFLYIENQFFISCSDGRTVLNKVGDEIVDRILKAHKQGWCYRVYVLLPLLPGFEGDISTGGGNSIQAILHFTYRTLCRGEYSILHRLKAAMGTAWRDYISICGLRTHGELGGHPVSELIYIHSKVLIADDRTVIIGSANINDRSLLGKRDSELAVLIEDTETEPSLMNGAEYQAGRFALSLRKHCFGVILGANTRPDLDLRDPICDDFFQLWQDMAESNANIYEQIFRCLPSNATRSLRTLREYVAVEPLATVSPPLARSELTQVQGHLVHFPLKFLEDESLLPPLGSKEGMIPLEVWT
# Sequence of Phospholipase D2 (Homo sapiens) (O14939 whole entry, looked up): as above
row,SMILES,remaining activity
1,O=C(NCCN1CCC(n2c(=O)[nH]c3ccc(F)cc32)CC1)c1ccc(C(F)(F)F)cc1,61.8%
2,CN(C)c1cccc2c(S(=O)(=O)NCCN3CCC(n4c(=O)[nH]c5ccccc54)CC3)cccc12,112%
3,O=C(NCCN1CCC(n2c(=O)[nH]c3ccccc32)CC1)c1cccc(Cl)n1,75.4%
4,O=C(NCCN1CCC2(C=Cc3ccccc32)CC1)[C@H]1C[C@@H]1c1ccccc1,130%
5,O=C(NCCN1CCC2(CCc3ccccc32)CC1)c1cnc2ccccc2c1,100%
6,O=C1c2ccccc2C(=O)N1CCCNc1cccc(F)c1,119%
7,O=C(NCCN1CCC(n2c(=O)[nH]c3ccccc32)CC1)C1CCCCCCCCCC1,81.3%
8,C[C@@H](CN1CCC(n2c(=O)[nH]c3ccccc32)CC1)NC(=O)c1cccnc1,97.3%
9,CC1(C)[C@@H]2CC[C@@]1(CS(=O)(=O)NCCN1CCC(n3c(=O)[nH]c4ccccc43)CC1)C(=O)C2,79.6%
10,O=C(C1C[C@@H]1c1ccccc1)N1CCC(n2c(=O)[nH]c3cc(Cl)ccc32)CC1 (stereo partly specified),72.5%
11,C[C@@H](CN1CCC(n2c(=O)[nH]c3cc(I)ccc32)CC1)NC(=O)c1ccc2ccccc2c1,101%
12,O=c1[nH]c2ccccc2n1C1CCN(CCNS(=O)(=O)c2ccccc2Br)CC1,75.8%
13,O=C(NCCN1CCC2(CC1)CNCc1ccccc12)c1ccc2ccccc2c1,103%
14,O=C(NCCN1CCC(n2c(=O)[nH]c3ccc(F)cc32)CC1)c1cccc2c1C(=O)c1ccccc1-2,0% (active)
15,O=C(NCCN1CCC(n2c(=O)[nH]c3ccccc32)CC1)c1cc2ccccc2c2ccccc12,51.2%
16,COc1cccc(N2CCN(CCNC(=O)c3ccc(Cl)cc3)CC2)c1,109%
17,O=C(NCCN1CCC(n2c(=O)[nH]c3ccc(F)cc32)CC1)c1ccc(Cl)c(Cl)c1,0% (active)
18,CN(CCN1CCC(n2c(=O)[nH]c3ccccc32)CC1)C(=O)c1ccc2ccccc2c1,101%

row,SMILES,remaining activity
1,O=C(NCCN1CCC2(CC1)CNc1ccccc12)c1ccc2ccccc2c1,61.8%
2,COc1cccc(N2CCN(CCNC(=O)c3ccc(C(F)(F)F)cc3)CC2)c1,98.3%
3,O=C1c2ccccc2C(=O)N1CCCN1CCC(n2c(=O)[nH]c3ccccc32)CC1,97.3%
4,C[C@@H](CN1CCC(n2c(=O)[nH]c3cc(-c4cccnc4)ccc32)CC1)NC(=O)[C@H]1C[C@@H]1c1ccccc1,72.1%
5,NCCN1CCC(n2c(=O)[nH]c3cc(Cl)ccc32)CC1 (tested in a mixture with another compound),83.1%
6,COc1ccccc1NC(=S)NCCN1CCC(n2c(=O)[nH]c3ccccc32)CC1,126%
7,C[C@@H](CN1CCC2(CC1)CN(S(C)(=O)=O)c1ccccc12)NC(=O)[C@H]1C[C@@H]1c1ccccc1,109%
8,O=C(Cc1ccc2ccccc2c1)NCCN1CCC(n2c(=O)[nH]c3ccccc32)CC1,112%
9,O=C(NCCN1CCC(n2c(=O)[nH]c3ccccc32)CC1)Nc1cccc(OC(F)(F)F)c1,111%
10,Cn1c(C2CCN(CC3(N)CCCC3)CC2)nc2ccccc21 (tested in a mixture with another compound),118%
11,O=C(CCCN1CCC(O)(c2ccc(Cl)cc2)CC1)c1ccc(F)cc1,107%
12,O=c1[nH]c2ccccc2n1C1CCN(CCNS(=O)(=O)c2ccccc2C(F)(F)F)CC1,98%
13,O=C(NCCN1CC=C(n2c(=O)[nH]c3ccccc32)CC1)C1CC1c1ccccc1 (stereo unspecified),28.2% (active)
14,Nc1ccc(C(=O)NCCN2CCC(n3c(=O)[nH]c4ccccc43)CC2)cc1OC(F)(F)F,76.5%
15,O=C(NCCN1CCC(n2c(=O)[nH]c3ccccc32)CC1)Nc1ccccc1F,105%
16,O=C(NCCN1CCC(n2c(=O)[nH]c3ccccc32)CC1)c1cc(-c2ccccc2)no1,50.8%
17,Cc1cccc(NC(=O)NCCN2CCC(n3c(=O)[nH]c4ccccc43)CC2)c1,111%
18,C[C@@H](CN1CCC2(C=Cc3ccccc32)CC1)NC(=O)c1ccc2ccccc2c1,147%

# From PubChem BioAssay AID602143 (Vanderbilt Specialized Chemistry Center, 2011)
